A selection: hits, their analogues and other compounds. The true share with any hit is near 22%.
CYP2C19 inh – blocks human cytochrome P450 2C19; P33261; CYP2C19 Supersomes, luciferin-H EGE luminescence, 30 min; inhibition, % at 5 µM; actives 21% (n = 96,000); AID 778;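 active means CYP2C19 inhibition above a set limit at 5 µM in the primary screen, cut at about 50% in these data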;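 further: plate controls were negative control wells for no effect and 2.5 mM tranylcypromine positive control for full effect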
Measles CPE – protection of cells from measles virus. protection (pct of control), % at 4 µM. Measles virus-infected cells, CPE protection, absorbance. actives 1.5% (n = 140,000); in the data active means protection mostly above about 24%, no sharp cut-off; inactive means mostly below about 26%
CYP2C9 inhib – human CYP2C9 inhibition; inhibition, % at 5 µM; actives 20% (n = 96,000); CYP2C9 Supersomes, luciferin-H conversion, luminescence;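 active means blocking of liver enzyme CYP2C9 beyond about 50% at 5 µM, limit read from the data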
Target sequence (P11712 whole entry, looked up): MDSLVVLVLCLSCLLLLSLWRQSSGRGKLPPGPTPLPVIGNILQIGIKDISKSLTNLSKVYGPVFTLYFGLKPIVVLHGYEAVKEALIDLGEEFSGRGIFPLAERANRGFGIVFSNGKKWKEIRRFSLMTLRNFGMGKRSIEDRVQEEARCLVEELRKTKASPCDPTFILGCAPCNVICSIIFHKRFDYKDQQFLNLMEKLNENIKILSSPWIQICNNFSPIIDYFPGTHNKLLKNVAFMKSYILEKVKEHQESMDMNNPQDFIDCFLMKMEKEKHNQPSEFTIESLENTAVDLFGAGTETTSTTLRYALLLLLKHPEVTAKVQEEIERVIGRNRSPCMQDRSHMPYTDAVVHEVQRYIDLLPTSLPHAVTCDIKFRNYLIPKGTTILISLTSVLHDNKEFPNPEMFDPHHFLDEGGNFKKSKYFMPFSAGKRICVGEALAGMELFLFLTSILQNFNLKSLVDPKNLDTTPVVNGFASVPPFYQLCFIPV
CYP2C19 activ – cytochrome P450 2C19 (human) activation; P33261; recombinant CYP2C19, luciferin-H EGE luminescence; hits give high values; 0 = fully inhibited enzyme, 1 = untreated enzyme; activation factor at 5 µM; 96,000 tested, under 10 active;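 active means activation factor of at least 2 at 5 µM in the primary screen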;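 further: 0 = wells with 2.5 mM tranylcypromine and 1 = vehicle-only wells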
CYP2C9 activ – activators of human CYP2C9; recombinant CYP2C9, luciferin-H conversion, luminescence; hits give high values; factor 1 = untreated enzyme, 0 = blocked; activation factor at 5 µM; actives 1.4% (n = 96,000);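 active means activation factor of 2 or more for CYP2C9 at a 5 µM dose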;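 further: 0 = sulfaphenazole-blocked wells and 1 = vehicle-only wells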
* hit, by the source's call.

What do the screens show for `CC(=O)Nc1ccc(S(=O)(=O)N(C)CCOCc2ccccc2)cc1`?
CYP2C19 inh: 55*; Measles CPE: 42; CYP2C9 inhib: -100; CYP2C19 activ: 0.4; CYP2C9 activ: 2*

How did OCCNc1nc(OCC(F)(F)F)nc(N2CCN(C34CC5CC(CC(C5)C3)C4)CC2)n1 do in these assays?
CYP2C19 inh: -7; Measles CPE: 4; CYP2C9 inhib: 23; CYP2C19 activ: 1.1; CYP2C9 activ: 0.8

How did Cc1ccc(C23CC4CC(CC(NC(=O)N5CCN(C)CC5)(C4)C2)C3)cc1 do in these assays?
CYP2C19 inh: 36; Measles CPE: 4; CYP2C9 inhib: 30; CYP2C19 activ: 0.6; CYP2C9 activ: 0.7

Results for CCCCCC(/C=N/Nc1ccc(S(=O)(=O)N2CCOCC2)cc1[N+](=O)[O-])=C\c1ccccc1 ?
CYP2C19 inh: -4; Measles CPE: 23; CYP2C9 inhib: 82*; CYP2C19 activ: 1; CYP2C9 activ: 0.2

How did CC(C)N(C)CCOC(=O)c1ccccc1Br do in these assays?
Measles CPE: 12

Results for COc1ccc(/C=C/c2nnc(NC(=O)COc3ccc(C)cc3)s2)cc1 ?
Measles CPE: 5

What do the screens show for `CC(C)c1nnc(NC(=O)CSc2ccccc2)s1`?
CYP2C19 inh: 63*; Measles CPE: 5; CYP2C9 inhib: 62*; CYP2C19 activ: 0.4; CYP2C9 activ: 0.4

Results for CCOc1ccc(NS(=O)(=O)c2ccc(NC(=S)NC(=O)C(C)C)cc2)cc1 ?
CYP2C19 inh: 82*; Measles CPE: 3; CYP2C9 inhib: 95*; CYP2C19 activ: 0.2; CYP2C9 activ: 0

How did COc1ccc(-c2nnc3sc(-c4ccco4)nn23)cc1OC do in these assays?
CYP2C19 inh: 12; Measles CPE: 12; CYP2C9 inhib: 11; CYP2C19 activ: 0.9; CYP2C9 activ: 0.9

How did O=C(CSc1ccc(Cl)cc1)Nn1cnnc1 do in these assays?
CYP2C19 inh: 87*; Measles CPE: 17; CYP2C9 inhib: 82*; CYP2C19 activ: 0.1; CYP2C9 activ: 0.2

Results for COc1cc(C2C(C#N)=C(N)Oc3c2c(-c2ccccc2)nn3-c2ccccc2)cc(OC)c1OC (centres undefined) ?
Measles CPE: 12

How did CCCc1[nH]c(=O)c(C#N)c2c1COC(C)(C)C2 do in these assays?
CYP2C19 inh: 66*; Measles CPE: 7; CYP2C9 inhib: 20; CYP2C19 activ: 0.3; CYP2C9 activ: 0.8

How did O=C(c1ccc([N+](=O)[O-])s1)N1CCN(c2cccc(Cl)c2)CC1 do in these assays?
Measles CPE: 28

Results for Cc1ccc(NC2c3ncccc3C(=O)N2Cc2ccc(F)cc2)cc1 (centres undefined) ?
CYP2C19 inh: 32; Measles CPE: 18; CYP2C9 inhib: 53*; CYP2C19 activ: 0.7; CYP2C9 activ: 0.5

Results for CC(C)=NNC(=O)CN1C(=O)NC2NC(=O)NC21 (centres undefined) ?
Measles CPE: 5

Results for CS(=O)(=O)N1CCC(C(=O)Nc2ccc(Cl)c(C(F)(F)F)c2)CC1 ?
CYP2C19 inh: 34; Measles CPE: 0; CYP2C9 inhib: 33; CYP2C19 activ: 0.7; CYP2C9 activ: 0.7

What do the screens show for `COc1ccc(N/N=C(/C(N)=O)C2=NC(C)(C)Cc3ccccc32)cc1`?
Measles CPE: 5

What do the screens show for `COc1cccc(N(C(=O)Cn2nnc(-c3ccc(C)o3)n2)C(C(=O)NC(C)(C)C)c2cccs2)c1` (centres undefined)?
Measles CPE: 6

What do the screens show for `COC(=O)c1ccc(Sc2ccccc2NS(=O)(=O)c2ccc(OC)cc2)nc1`?
CYP2C19 inh: 26; Measles CPE: 15; CYP2C9 inhib: 44; CYP2C19 activ: 0.7; CYP2C9 activ: 0.6

What do the screens show for `CNC(=O)[C@@]1(C)C=C[C@@H](Cc2ccccc2)N1C(=O)OC`?
Measles CPE: 2

How did CCOc1ccc(C2C(C#N)=C(N)Oc3cc(C)n(Cc4ccco4)c(=O)c32)cc1OC (centres undefined) do in these assays?
CYP2C19 inh: 4; Measles CPE: 15; CYP2C9 inhib: 16; CYP2C19 activ: 1; CYP2C9 activ: 0.8

How did COc1ccccc1NC(=S)N1CCN(Cc2ccc3c(c2)OCO3)CC1 do in these assays?
Measles CPE: 2

What do the screens show for `COCc1nc2ccccc2n1Cc1ccccc1`?
CYP2C19 inh: 79*; Measles CPE: 15; CYP2C9 inhib: 32; CYP2C19 activ: 0.2; CYP2C9 activ: 0.7

What do the screens show for `CC(C)Cn1c(CN(C)Cc2ccccc2)nc2c1c(=O)n(C)c(=O)n2C`?
CYP2C19 inh: 12; Measles CPE: 11; CYP2C9 inhib: 81*; CYP2C19 activ: 0.9; CYP2C9 activ: 0.2

Results for Cc1oc2c(CN3CCCC3)c(O)ccc2c(=O)c1Oc1ccccc1Br ?
CYP2C19 inh: 37; Measles CPE: 19*; CYP2C9 inhib: 5; CYP2C19 activ: 0.6; CYP2C9 activ: 0.9

What do the screens show for `CCN(CC)c1ccc(-c2c(C#N)c(N)nc(OC)c2C#N)cc1`?
CYP2C19 inh: 3; Measles CPE: 23; CYP2C9 inhib: 54*; CYP2C19 activ: 1; CYP2C9 activ: 0.5

Results for C=CCn1c(SCC(=O)Nc2ccccc2OC)nnc1-c1ccco1 ?
CYP2C19 inh: 54*; Measles CPE: 2; CYP2C9 inhib: 10; CYP2C19 activ: 0.5; CYP2C9 activ: 0.9

What do the screens show for `CC(/C=N/n1cnnc1)=C\c1ccccc1`?
CYP2C19 inh: 94*; Measles CPE: 19; CYP2C9 inhib: 13; CYP2C19 activ: 0.1; CYP2C9 activ: 0.9

Results for Cc1oc(C)c2c(=O)ccc3c(c12)OC(N)=C(C#N)C3c1ccccc1Cl (centres undefined) ?
CYP2C19 inh: 22; Measles CPE: 6; CYP2C9 inhib: 53*; CYP2C19 activ: 0.8; CYP2C9 activ: 0.5

How did O=C(C1CC1)N1CCc2cc(Br)cc(S(=O)(=O)N3CCCCCC3)c21 do in these assays?
CYP2C19 inh: 90*; Measles CPE: 21; CYP2C9 inhib: 21; CYP2C19 activ: 0.1; CYP2C9 activ: 0.8

Results for O=C(NCc1ccc(Cl)cc1)c1ccc(Br)o1 ?
CYP2C19 inh: 95*; Measles CPE: 19; CYP2C9 inhib: 59*; CYP2C19 activ: 0; CYP2C9 activ: 0.4

How did Cc1cccc(C(CC(=O)O)n2cccc2)c1 (centres undefined) do in these assays?
CYP2C19 inh: 6; Measles CPE: 13; CYP2C9 inhib: 76*; CYP2C19 activ: 0.9; CYP2C9 activ: 0.2

Results for O=C(NCCCn1ccnc1)c1cn(-c2ccccc2)nc1-c1ccc(F)cc1 ?
CYP2C19 inh: 96*; Measles CPE: 18; CYP2C9 inhib: 100*; CYP2C19 activ: 0; CYP2C9 activ: 0

How did NC(=O)c1ccc(-n2nnnc2SCC(=O)Nc2ccc(N3CCOCC3)c(Cl)c2)cc1 do in these assays?
CYP2C19 inh: 1; Measles CPE: 32*; CYP2C9 inhib: 6; CYP2C19 activ: 1; CYP2C9 activ: 0.9

How did O=[N+]([O-])c1cc2c(cc1/C=N\NS(=O)(=O)c1ccccc1)OCO2 do in these assays?
CYP2C19 inh: 46; Measles CPE: 2; CYP2C9 inhib: 82*; CYP2C19 activ: 0.5; CYP2C9 activ: 0.2

How did COc1ccc(C2OC(=O)c3ccccc3S2)cc1 (centres undefined) do in these assays?
CYP2C19 inh: 30; Measles CPE: 7; CYP2C9 inhib: 3; CYP2C19 activ: 0.7; CYP2C9 activ: 1
